Reference: PMC4552634, “A New Set of Chemical Starting Points with Plasmodium falciparum Transmission-Blocking Potential for Antimalarial Drug Discovery” (PLoS ONE, 2015)
Like-named read-outs stand apart in the source and are kept apart here. Among all 13,000 compounds or so, about 3,200 (25%) showed an effect of 50% or more. This is one part of the list.

Test system: P. falciparum stage V gametocytes
Set-up: BacTiter-Glo ATP luminescence viability of purified stage V gametocytes in 384-well plates, per cent inhibition versus DMSO

Row | SMILES | % Inhibition (48 h, 5 µM; inhibitor) [%] | % Inhibition (48 h, 5 µM, inhibitor) [%]
1 | CN(C)CCC(=O)c1ccccc1 [TCMDC-125532] | 42.07 | 
2 | Cc1ccc(CC(C)NCC(O)c2cccc(C(F)(F)F)c2)cc1F (stereo not drawn) [TCMDC-131520] | 16.03 | 
3 | O=C(c1ccco1)c1cn(CCOc2ccccc2)c2ccccc12 [TCMDC-124426] | -19.68 | 
4 | COc1ccc(OCCn2cc(C(=O)c3ccco3)c3ccccc32)cc1 [TCMDC-124425] | 55.18 | 
5 | Cc1ccc(CC(C)NCC(O)c2cccc(Cl)c2)cc1F (stereo not drawn) [TCMDC-131522] | 25.69 | 
6 | CC[C@H]1CN2CCc3cc(OC)c(OC)cc3[C@@H]2C[C@@H]1C[C@H]1NCCc2c1cc(OC)c(O)c2I [TCMDC-131829] | 88.82 | 
7 | CC[C@H]1CN2CCc3cc(OC)c(OC)cc3[C@@H]2C[C@@H]1C[C@H]1NCCc2c1cc(OC)c(O)c2Cl [TCMDC-131802] | 83.05 | 
8 | CC[C@H]1CN2CCc3cc(OC)c(OC)cc3[C@@H]2C[C@@H]1C[C@H]1NCCc2c1cc(OC)c(OC)c2Br [TCMDC-131803] | 73.47 | 
9 | COc1ccc(NC(=O)NCC2CCCN(CCCCCNC(=O)/C=C/c3ccc(Cl)c(Cl)c3)C2)c(OC)c1 (stereo not drawn) [TCMDC-139520] | -54.43 | 
10 | Cc1ccc(CC(C)NC[C@H](O)c2cccc(Cl)c2)cc1 (stereo partly drawn) [TCMDC-131434] |  | 17.71
11 | Cc1ccc(CC(C)NCC(O)c2cccc([N+](=O)[O-])c2)cc1 (stereo not drawn) [TCMDC-131459] | 42.66 | 
12 | CC(O)C1CCCCN1C(=O)c1cccc(-c2ccc(-c3nc4cc(F)ccc4[nH]3)cc2)c1 (stereo not drawn) [TCMDC-132337] | -4.748 | 
13 | CC(Cc1ccc(C(C)(C)C)cc1)NCC(O)c1ccccc1 (stereo not drawn) [TCMDC-131461] | -2.665 | 
14 | COc1cccc(CC(C)NCC(O)c2cccc(Cl)c2)c1 (stereo not drawn) [TCMDC-131508] | -2.665 | 
15 | COc1ccc(CC(C)NCC(O)c2cccc(C(F)(F)F)c2)cc1 (stereo not drawn) [TCMDC-131471] | 20 | 
16 | Cc1c(C(=O)N[C@@H](C)c2ccccc2)c2cc(O)c(Br)cc2n1C1CCCCC1 [TCMDC-135454] | -62.04 | 
17 | COc1c(F)cc(CC(C)NCC(O)c2cccc(Cl)c2)cc1F (stereo not drawn) [TCMDC-131518] | 14.1 | 
18 | N=c1c2c(n(Cc3ccc(Cl)cc3Cl)c3c1CCC3)CCCC2 [TCMDC-125310] | 74.48 | 
19 | COc1ccc(NC(=S)NC(NC(=O)CF)C(Cl)(Cl)Cl)cc1[N+](=O)[O-] (stereo not drawn) [TCMDC-124240] | -10.17 | 
20 | CCC1=C[C@@H]2CN(C1)Cc1c([nH]c3ccccc13)[C@@](C(=O)OC)(c1cc3c(cc1OC)N(C)[C@H]1[C@@](O)(C(=O)OC)[C@H](O)[C@]4(CC)C=CCN5CC[C@]31[C@@H]54)C2 [TCMDC-137769] | 33.28 | 
21 | Cl.c1ccc2c(NCCCCCCCCCNc3c4ccccc4nc4ccccc34)c3ccccc3nc2c1 [TCMDC-124286] | 134.6 | 

Row | SMILES | % Inhibition (48 h, 5 µM; inhibitor) [%] | % Inhibition (48 h, 5 µM, inhibitor) [%]
22 | Cl.c1ccc2c(NCCCCCCNc3c4ccccc4nc4ccccc34)c3ccccc3nc2c1 [TCMDC-124285] | 125.5 | 
23 | C#CCN1CCC2=C(C1)c1c(O)cc(C(C)C(C)CCc3ccc(F)cc3)cc1OC2(C)C (stereo not drawn) [TCMDC-125707] | -44.99 | 
24 | Cc1ccc(CC(C)NCC(O)c2cccc(C(F)(F)F)c2)cc1 (stereo not drawn) [TCMDC-131476] |  | 12.88
25 | COc1cc2c(cc1OC)CN(CCCCNC(=O)c1ccc(NC(=O)c3cc(Cl)cc(Cl)c3)cc1)CC2 [TCMDC-138217] | -10.96 | 
26 | COc1ccc(CC(C)NCC(O)c2cccc(C(F)(F)F)c2)cc1F (stereo not drawn) [TCMDC-131490] | 18.55 | 
27 | C=Cc1cc(OC)c2c(c1)c(=O)oc1c2cc(OC)c2c(O)ccc([C@H]3O[C@H]([C@H](C)O)[C@H](O)[C@H]3O)c21 [TCMDC-141972] | 49.56 | 
28 | CC(=O)Nc1ccc(OCCN(CC(F)(F)F)c2ccc(C#N)cc2C(F)(F)F)cc1 [TCMDC-135848] | 17.4 | 
29 | NC(N)=NC(=O)Nc1cc(Br)c(Cl)c(Br)c1 [TCMDC-137464] | 72.05 | 
30 | CCC1(C)CC(CCNCc2ccccc2O)(c2ccc(F)cc2)CCO1 (stereo not drawn) [TCMDC-124006] | -8.682 | 
31 | COc1ccc(CC(C)NCC(O)c2cccc(Cl)c2F)cc1 (stereo not drawn) [TCMDC-131488] | 21.97 | 
32 | COc1cc(NC(=O)/C=C/c2cc3ccccc3n2C)ccc1OCCN(C(C)C)C(C)C [TCMDC-139900] | 118 | 
33 | Cc1ccc(CC(C)NCC(O)c2cccc(C(F)(F)F)c2)cc1 (stereo not drawn) [TCMDC-131450] |  | 20.44
34 | Cc1ccc(CC(C)(C)NCC(O)c2cccc(C(F)(F)F)c2)cc1 (stereo not drawn) [TCMDC-131445] | -8.892 | 
35 | CC[C@H]1CN2CC[C@H]1C[C@@H]2[C@@H](O)c1ccnc2ccccc12 [TCMDC-125880] | 69.34 | 
36 | CCCN(CCC)CCOC(=O)C(OCC)(c1ccccc1)c1ccccc1 [TCMDC-131392] | -25.5 | 
37 | COc1ccc2[nH]cc(C3=CCN(Cc4ccccc4)CC3)c2c1 [TCMDC-139048] | -90.48 | 
38 | CC(Cc1ccc(SC(C)(C)C)cc1)NCC(O)c1cccc(Cl)c1 (stereo not drawn) [TCMDC-131492] | -3.8 | 
39 | CC(C)N(C)C(=O)n1cnc(S(=O)(=O)C2CC3CCC2C3)n1 (stereo not drawn) [TCMDC-134379] | 65.83 | 
40 | O=C(NC1CCC(CN2CCC(c3c[nH]c4ccccc34)CC2)CC1)C1(O)c2ccccc2-c2ccccc21 (stereo not drawn) [TCMDC-139901] | 25.48 | 
41 | Cc1nc2ccccn2c1C1(O)C(=O)Nc2c(Cl)cc(Cl)cc21 (stereo not drawn) [TCMDC-124526] | 6.508 | 
42 | COc1ccc(CC(C)NCC(O)c2ccc(Cl)c(Cl)c2)cc1 (stereo not drawn) [TCMDC-131514] | 0.9057 | 
